For some assays here: Potency and affinity values are given separately. Active and inactive are the calls of the source. Entries that show only a call come without a potency. How the calls were made is not given here.

Consider 40 compounds from PubChem BioAssay.

Protein kinase 7 (PK7), Plasmodium falciparum 3D7 (PF3D7_0213400), sequence (Q7YTF7 1-343): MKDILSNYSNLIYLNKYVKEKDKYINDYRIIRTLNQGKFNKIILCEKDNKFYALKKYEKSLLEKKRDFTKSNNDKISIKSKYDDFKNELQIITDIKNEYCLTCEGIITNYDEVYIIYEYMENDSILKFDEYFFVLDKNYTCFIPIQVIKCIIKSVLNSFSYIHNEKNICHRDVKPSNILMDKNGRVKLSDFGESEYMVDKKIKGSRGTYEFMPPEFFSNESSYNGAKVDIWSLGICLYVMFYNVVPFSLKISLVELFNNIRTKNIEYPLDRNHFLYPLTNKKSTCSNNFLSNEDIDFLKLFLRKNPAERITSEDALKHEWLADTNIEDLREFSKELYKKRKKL

For the first assay, the target named is Plasmodium falciparum protein kinase 6 (PK6, PF3D7_1337100) (UniProt Q8IDW1). The assay is described as follows: PfPK6 kinase inhibitors, biochemical, TCAMS library (AID 1159586). The conditions noted are these: recombinant PfPK6, Kinase-Glo ATP depletion luminescence.
Plasmodium falciparum protein kinase 6 (PK6, PF3D7_1337100), sequence (Q8IDW1 1-305): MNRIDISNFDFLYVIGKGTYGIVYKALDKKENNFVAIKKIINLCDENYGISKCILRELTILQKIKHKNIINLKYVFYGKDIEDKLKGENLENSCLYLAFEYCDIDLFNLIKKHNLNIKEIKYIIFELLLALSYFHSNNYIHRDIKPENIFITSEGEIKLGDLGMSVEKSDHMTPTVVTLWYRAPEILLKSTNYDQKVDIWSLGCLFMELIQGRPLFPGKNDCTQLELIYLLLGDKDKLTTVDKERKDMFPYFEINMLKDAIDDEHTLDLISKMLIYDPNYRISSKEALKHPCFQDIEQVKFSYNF
As for `COc1ccc(N2CCN(CCCCNC(=O)c3ccc(NC(=O)c4ccc(Cl)cc4)cc3)CC2)c(OC)c1`, the outcome was inactive.

Turning to `Clc1ccc2c(NCCCCCCCCNc3ccnc4cc(Cl)ccc34)ccnc2c1`, the result was inactive.

In the case of `CN1CCN(CCCN(Cc2cccc(-c3cccc(CNCCc4ccccc4)c3)c2)C(=O)Nc2ccccc2)CC1`, the outcome was inactive.

Regarding `Cc1nc(-c2cccc(Nc3nccc(NCC(O)c4ccccc4C(F)(F)F)n3)c2)cs1` (stereo not given), the outcome was inactive.

Regarding `COc1ccc(NC(=O)CSc2nc(-c3ccccc3Cl)ns2)cc1`, the result was inactive.

Turning to `Cc1cnc(NCCc2ccc(F)cc2)nc1N[C@@H](CC(C)C)C(=O)Nc1ccccc1`, the result was inactive.

As to `COc1cc(CNC[C@@H](O)[C@H](Cc2ccccc2)NC(=O)c2cc(C3CCCC3)cc(N3CCCC3=O)c2)cc(OC)c1`, the outcome was inactive.

`Cc1cccc2[nH]c(-c3ccc(-c4cccc(CNCc5ccccc5)c4)cc3)nc12`: the result was inactive.

Consider `CN1N=C2c3ccccc3CCC2C1c1ccc(C#N)cc1` (stereo not given), for which the result was inactive.

Consider `Cc1c(C(=O)N2CCc3cc4nccc(N5CCN6CCC[C@H]6C5)c4cc32)cnn1-c1ccc(C#N)cc1`, for which the outcome was inactive.

For the compound `CCOc1cc(C)ccc1C1CCN(CCCCNC(=O)c2coc(-c3ccc(Cl)cc3)c2)CC1`, the result was inactive.

In the case of `Cc1cc(N[C@@H](Cc2ccccc2)C(=O)NCc2cccs2)nc(NCCOc2ccccc2)n1`, the result was inactive.

In the case of `COc1cc(COc2c(C)nc(N)nc2N)cc(OC)c1OC`, the result was inactive.

As for `O=C(Nc1cccc(CN2CCCN(CC3CC3)CC2)c1)c1ccc(-c2ccccc2)cc1`, the result was inactive.

Regarding `C=CCc1cc(Br)ccc1OCCCOc1c(N)nc(N)nc1N`, the result was inactive.

Consider `Clc1cccc(Nc2ccc3c(N4CCCCC4)ncnc3n2)c1`, for which the result was inactive.

Take `CC(C)Oc1ccc(C=CC(=O)Nc2noc3ccccc23)cc1`: the outcome was inactive.

With `Cc1ccc2nc(C)cc(NN=Cc3ccc([N+](=O)[O-])o3)c2c1`, the result was inactive.

Take `O=C(NC1CC1)c1cnc(N2CCN(Cc3ccc(Cl)cc3)CC2)c(Cl)c1`: the outcome was inactive.

Turning to `Oc1ccc(CCNc2nc(NCCCOc3cc(CN4CCCCC4)ccc3F)nc(N3CCNCC3)n2)cc1`, the result was inactive.

As to `Cc1nc(-c2ccc(-c3ccc(C(=O)Nc4ccc(I)c(OCCN5CCCC5)c4)cc3)c(C)c2)no1`, the outcome was inactive.

Turning to `c1ccc(C(c2ccccc2)N2CCN(C(c3cccnc3)c3nnnn3C3CCCC3)CC2)cc1` (stereo not given), the result was inactive.

As to `Cc1cc(N)c2cc(NC(=O)c3cccc4ccccc34)ccc2n1`, the outcome was inactive.

Take `COCCn1c(Sc2ccc(C#N)c([N+](=O)[O-])c2)nnc1-c1ccc(N(C)C)cc1`: the outcome was inactive.

As to `COc1ccc(-c2nc3ccc(C)nc3nc2-c2ccc(OC)cc2)cc1`, the result was inactive.

Consider `c1cc(-c2ccc(CN3CCN(c4ccncc4)CC3)cc2)cc(-c2nc3ccccc3[nH]2)c1`, for which the outcome was inactive.

Take `Cn1nc(-c2ccc(S(=O)(=O)N3CCC(CCN4CCC(c5c[nH]c6ccccc56)CC4)CC3)s2)cc1C(F)(F)F`: the result was inactive.

Consider `CCCC(CNC(=O)c1cc2c(Cl)cc(Cl)cc2[nH]1)CNc1cc(=O)c2ccccc2[nH]1` (stereo not given), for which the outcome was inactive.

For `CN1CCC(N2CCC(Oc3cccc(C(=O)NCCCC4CCCC4)c3)CC2)CC1`, the outcome was inactive.

Regarding `CCCc1cc(Cc2cnc(N)nc2N)cc(CCC)c1OCCCCC(=O)O`, the result was inactive.

`O=C(NCC1CCC(C(=O)NCCN2CCCCC2)CC1)c1ccc(O)c(-c2ccc(Cl)c(Cl)c2)c1` (stereo not given): the result was inactive.

With `COc1ccc(Cc2c(C)nc3nc(N)nc(N)c3c2C)cc1OC`, the result was inactive.

On to `CC(C)CCNCc1c(O)ccc2ccccc12`, for which the result was inactive.

Take `CCn1c(C(C)C)cc2c3c(N)nc(N)nc3ccc21`: the outcome was inactive.

With `COCCn1c(Sc2ncnc3sccc23)nc2ccccc21`, the result was inactive.

Turning to `COc1ccccc1CCNc1nc(C)cc(N[C@@H](Cc2ccccc2)C(=O)NCc2cccs2)n1`, the outcome was inactive.

For the compound `Cc1ccc2c(NN=Cc3cccc([N+](=O)[O-])c3)cc(C)nc2c1`, the outcome was inactive.

As to `CCCCCCCN(Cc1ccc(OC(C)(C)C(=O)OCC)cc1)C(=O)Nc1ccccc1OCC`, the outcome was inactive.

Turning to `COc1ccc(CNCc2ccc(-c3ccc(-c4nc5ccc(F)cc5[nH]4)cc3)cc2)cc1`, the result was inactive.

With `COc1ccc(OC)c(-c2cccc(-c3cccc(NC(=O)c4ccc([N+](=O)[O-])o4)c3)n2)c1`, the outcome was inactive.

A further assay has as its target Protein kinase 7 (PK7), Plasmodium falciparum 3D7 (PF3D7_0213400) (UniProt Q7YTF7). The assay is described as follows: inhibition of Plasmodium PK7 catalytic activity – biochemical, TCAMS antimalarial set, Kinase-Glo luminescence (AID 1159587). The note with it: recombinant PfPK7, Kinase-Glo ATP depletion luminescence.
`COc1ccc(N2CCN(CCCCNC(=O)c3ccc(NC(=O)c4ccc(Cl)cc4)cc3)CC2)c(OC)c1`: the result was inactive.

Take `Clc1ccc2c(NCCCCCCCCNc3ccnc4cc(Cl)ccc34)ccnc2c1`: the outcome was inactive.

Consider `CN1CCN(CCCN(Cc2cccc(-c3cccc(CNCCc4ccccc4)c3)c2)C(=O)Nc2ccccc2)CC1`, for which the outcome was inactive.

In the case of `Cc1nc(-c2cccc(Nc3nccc(NCC(O)c4ccccc4C(F)(F)F)n3)c2)cs1` (stereo not given), the outcome was inactive.

On to `COc1ccc(NC(=O)CSc2nc(-c3ccccc3Cl)ns2)cc1`, for which the result was inactive.

In the case of `Cc1cnc(NCCc2ccc(F)cc2)nc1N[C@@H](CC(C)C)C(=O)Nc1ccccc1`, the result was inactive.

Turning to `COc1cc(CNC[C@@H](O)[C@H](Cc2ccccc2)NC(=O)c2cc(C3CCCC3)cc(N3CCCC3=O)c2)cc(OC)c1`, the outcome was inactive.

For `Cc1cccc2[nH]c(-c3ccc(-c4cccc(CNCc5ccccc5)c4)cc3)nc12`, the result was inactive.

For `CN1N=C2c3ccccc3CCC2C1c1ccc(C#N)cc1` (stereo not given), the result was inactive.

For the compound `Cc1c(C(=O)N2CCc3cc4nccc(N5CCN6CCC[C@H]6C5)c4cc32)cnn1-c1ccc(C#N)cc1`, the outcome was inactive.

As for `CCOc1cc(C)ccc1C1CCN(CCCCNC(=O)c2coc(-c3ccc(Cl)cc3)c2)CC1`, the outcome was inactive.

Regarding `Cc1cc(N[C@@H](Cc2ccccc2)C(=O)NCc2cccs2)nc(NCCOc2ccccc2)n1`, the result was inactive.

Consider `COc1cc(COc2c(C)nc(N)nc2N)cc(OC)c1OC`, for which the outcome was inactive.

Regarding `O=C(Nc1cccc(CN2CCCN(CC3CC3)CC2)c1)c1ccc(-c2ccccc2)cc1`, the result was inactive.

Take `C=CCc1cc(Br)ccc1OCCCOc1c(N)nc(N)nc1N`: the result was inactive.

Take `Clc1cccc(Nc2ccc3c(N4CCCCC4)ncnc3n2)c1`: the outcome was inactive.

On to `CC(C)Oc1ccc(C=CC(=O)Nc2noc3ccccc23)cc1`, for which the outcome was inactive.

As for `Cc1ccc2nc(C)cc(NN=Cc3ccc([N+](=O)[O-])o3)c2c1`, the outcome was inactive.

For `O=C(NC1CC1)c1cnc(N2CCN(Cc3ccc(Cl)cc3)CC2)c(Cl)c1`, the outcome was inactive.

Take `Oc1ccc(CCNc2nc(NCCCOc3cc(CN4CCCCC4)ccc3F)nc(N3CCNCC3)n2)cc1`: the outcome was inactive.

Turning to `Cc1nc(-c2ccc(-c3ccc(C(=O)Nc4ccc(I)c(OCCN5CCCC5)c4)cc3)c(C)c2)no1`, the result was inactive.

As for `c1ccc(C(c2ccccc2)N2CCN(C(c3cccnc3)c3nnnn3C3CCCC3)CC2)cc1` (stereo not given), the outcome was inactive.

As to `Cc1cc(N)c2cc(NC(=O)c3cccc4ccccc34)ccc2n1`, the result was inactive.

`COCCn1c(Sc2ccc(C#N)c([N+](=O)[O-])c2)nnc1-c1ccc(N(C)C)cc1`: the outcome was inactive.

Take `COc1ccc(-c2nc3ccc(C)nc3nc2-c2ccc(OC)cc2)cc1`: the result was inactive.

For `c1cc(-c2ccc(CN3CCN(c4ccncc4)CC3)cc2)cc(-c2nc3ccccc3[nH]2)c1`, the outcome was inactive.

`Cn1nc(-c2ccc(S(=O)(=O)N3CCC(CCN4CCC(c5c[nH]c6ccccc56)CC4)CC3)s2)cc1C(F)(F)F`: the result was inactive.

Consider `CCCC(CNC(=O)c1cc2c(Cl)cc(Cl)cc2[nH]1)CNc1cc(=O)c2ccccc2[nH]1` (stereo not given), for which the outcome was inactive.

In the case of `CN1CCC(N2CCC(Oc3cccc(C(=O)NCCCC4CCCC4)c3)CC2)CC1`, the result was inactive.

`CCCc1cc(Cc2cnc(N)nc2N)cc(CCC)c1OCCCCC(=O)O`: the outcome was inactive.

With `O=C(NCC1CCC(C(=O)NCCN2CCCCC2)CC1)c1ccc(O)c(-c2ccc(Cl)c(Cl)c2)c1` (stereo not given), the result was inactive.

For the compound `COc1ccc(Cc2c(C)nc3nc(N)nc(N)c3c2C)cc1OC`, the outcome was inactive.

As for `CC(C)CCNCc1c(O)ccc2ccccc12`, the outcome was inactive.

`CCn1c(C(C)C)cc2c3c(N)nc(N)nc3ccc21`: the outcome was inactive.

Consider `COCCn1c(Sc2ncnc3sccc23)nc2ccccc21`, for which the outcome was inactive.

Take `COc1ccccc1CCNc1nc(C)cc(N[C@@H](Cc2ccccc2)C(=O)NCc2cccs2)n1`: the outcome was inactive.

Regarding `Cc1ccc2c(NN=Cc3cccc([N+](=O)[O-])c3)cc(C)nc2c1`, the result was inactive.

On to `CCCCCCCN(Cc1ccc(OC(C)(C)C(=O)OCC)cc1)C(=O)Nc1ccccc1OCC`, for which the result was inactive.

In the case of `COc1ccc(CNCc2ccc(-c3ccc(-c4nc5ccc(F)cc5[nH]4)cc3)cc2)cc1`, the result was inactive.

Regarding `COc1ccc(OC)c(-c2cccc(-c3cccc(NC(=O)c4ccc([N+](=O)[O-])o4)c3)n2)c1`, the outcome was inactive.
